The results in this text go back to PubChem BioAssay.

Active and inactive are the calls of the source. Unless noted, how the calls were made is not given here.

The nature of assay [1]: circadian clock period modulators, cell-based, LOPAC library, luminescence reporter (AID 2774).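 Further: values are relative to mean of DMSO wells on each plate.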 The note with it: circadian reporter cells, at 7 µM, actives lie on both sides.
For assay [2], the system named is Hepatitis C virus NS3 helicase. Put plainly: HCV NS3 helicase inhibitors, primary screen, biochemical, fluorescence polarization, LOPAC1280 library (AID 687035; in the data active means inhibition above about 37%). The settings on record: Purified HCV NS3 helicase, Cy5-dT15 ssDNA binding fluorescence polarization; stronger effect = higher value; concentration not given here.
Assay [3] can be described thus: Cy5 fluorescence quenching or enhancement artefacts, artefact control for HCV NS3 helicase inhibitor project, biochemical, LOPAC1280 (AID 687037). The settings on record: Cy5-DNA-NS3h complex fluorescence interference counterscreen.
The nature of assay [4]: sensitizers of A549 cells to miR-34 induction, primary screen, imaging, A549 dox-inducible miR-34, nuclei and caspase counts (AID 1347080;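 active means compounds whose cell count with miR-34 switched on is under 0.7 times the count with it off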). The settings on record: A549 miR-34 inducible, Hoechst nuclei count, 48 h.
Assay [5] can be described thus: phospholipid biosynthesis inhibitors in animal cells, primary screen, cell-based, LOPAC library, screen 4 (AID 1347384). The note with it: phospholipid biosynthesis inhibition screen, at 10 µM.
Assay [6] is described as follows: viability rescue of complex I mutant cybrids, primary screen, cell-based, galactose medium, ATP luminescence (AID 1645843;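 active means z-score of at least 1.8 in each of two replicates, scored against plate mean and spread of sample wells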;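 further: positive z means more ATP and so rescue of galactose-driven cybrid death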). The settings on record: complex I mutant cybrid cells, 72 h, stronger effect = higher value.
The mark [7] stands for this setting: stronger effect = lower value, cell number ratio, induced over uninduced.
The mark [8] stands for this setting: measured here: relative caspase fold change +Dox/-Dox.
[9] abbreviates: measured here: total cells with miR-34 induction, stronger effect = lower value.
Setting [10] is: measured here: total cells without miR-34 induction.

In the case of `CNCC[C@H](Oc1ccc(C(F)(F)F)cc1)c1ccccc1`, the period change in assay [1] was 0.185 h (inactive). In assay [2], the inhibition is -2% (inactive). The fluorescence ratio (interference) in assay [3] is 1 (inactive). For the same compound, the fold change in assay [4] (setting [7]) was 1.08 (inactive); in assay [4] (setting [8]), 0.944. Moreover, the cell count stood at 7270 in assay [4] (setting [9]) and 6730 in assay [4] (setting [10]). For the same compound, in assay [5], the compound was called inactive. The z-score in assay [6] was -0.925 (inactive).
Take `CCCn1c(=O)[nH]c(=O)c2[nH]cnc21`: the period change in assay [1] is 0.09 h (inactive). The inhibition in assay [2] is -1% (inactive). The fluorescence ratio (interference) in assay [3] was 1 (inactive). For the same compound, the fold change in assay [4] (setting [7]) was 0.996 (inactive); in assay [4] (setting [8]), 1.45. Besides, the cell count in assay [4] (setting [9]) stood at 9630; in assay [4] (setting [10]), 9670. The result in assay [5] was inactive. Further, in assay [6], the z-score is 0.47 (inactive).
In the case of `CC1(C)CCC(NC(=O)[C@@H](N)CCC(=O)O)CC1`, the period change in assay [1] was -0.095 h (inactive). The inhibition in assay [2] is -6% (inactive). Also, the fluorescence ratio (interference) in assay [3] was 1 (inactive). Moreover, the results for the fold change in assay [4] (setting [7]) and in assay [4] (setting [8]) were 1.1 (inactive) and 1.15, respectively. For the same compound, the cell count is 11000 in assay [4] (setting [9]) and 9970 in assay [4] (setting [10]). Moreover, the outcome in assay [5] was inactive. Besides, the z-score in assay [6] is 0.125 (inactive).
As for `Nc1ncnc2c1ncn2[C@@H]1O[C@H](COP(=O)(O)OP(=O)(O)OP(=O)(O)OP(=O)(O)OC[C@@H]2O[C@H](n3cnc4c(N)ncnc43)C(O)[C@@H]2O)[C@H](O)C1O` (stereo partly specified), in assay [1], the period change is 0.05 h (inactive). Moreover, the inhibition in assay [2] is 3% (inactive). Besides, the fluorescence ratio (interference) in assay [3] was 1 (inactive). The fold change in assay [4] (setting [7]) is 0.899 (inactive); in assay [4] (setting [8]), 1.4. Further, the figures for the cell count in assay [4] (setting [9]) and in assay [4] (setting [10]) were 8750 and 9730, respectively. Also, in assay [5], the compound was classed as inactive. In addition, the z-score in assay [6] was 4.53 (active).
With `C=CCn1c(=O)c2c(nc(-c3ccc(S(=O)(=O)O)cc3)n2C)n(C)c1=O`, the period change in assay [1] was -0.155 h (inactive). Also, the inhibition in assay [2] is -3% (inactive). Also, the fluorescence ratio (interference) in assay [3] was 1 (inactive). The fold change in assay [4] (setting [7]) is 1.02 (inactive); in assay [4] (setting [8]) it was 2.49. The cell count in assay [4] (setting [9]) is 10300; in assay [4] (setting [10]) it was 10100. For the same compound, the result in assay [5] was inactive. In assay [6], the z-score was 0.335 (inactive).
For `CC(=O)SC1CC2=CC(=O)CC[C@]2(C)C2CC[C@@]3(C)C(CC[C@@]34CCC(=O)O4)C12` (stereo partly specified), the period change in assay [1] was 0.045 h (inactive). The inhibition in assay [2] was -4% (inactive). Also, the fluorescence ratio (interference) in assay [3] was 1 (inactive). Further, the fold change in assay [4] (setting [7]) was 1.07 (inactive); in assay [4] (setting [8]) it was 1.82. Further, the cell count in assay [4] (setting [9]) was 7810; in assay [4] (setting [10]) it was 7280. The compound was called inactive in assay [5]. In assay [6], the z-score was 1.24 (inactive).
As to `NC(C(=O)N[C@@H]1C(=O)N2C(C(=O)O)=C(Cl)CS[C@H]12)c1ccccc1` (stereo partly specified), in assay [1], the period change is 0.03 h (inactive). In assay [2], the inhibition is 0% (inactive). For the same compound, in assay [3], the fluorescence ratio (interference) was 1 (inactive). Further, the figures for the fold change in assay [4] (setting [7]) and in assay [4] (setting [8]) were 1.02 (inactive) and 2.15, respectively. Also, the cell count in assay [4] (setting [9]) was 10500; in assay [4] (setting [10]), 10300. Further, the result in assay [5] was inactive. Besides, in assay [6], the z-score was 0.38 (inactive).
For `C=CCN1CCc2c(cc(O)c(O)c2Br)[C@@H](c2ccccc2)C1`, the period change in assay [1] was 0.175 h (inactive). The inhibition in assay [2] was -2% (inactive). The fluorescence ratio (interference) in assay [3] is 1 (inactive). Also, the fold change in assay [4] (setting [7]) was 1.09 (inactive); in assay [4] (setting [8]), 2.06. Further, the cell count came to 5920 in assay [4] (setting [9]) and 5430 in assay [4] (setting [10]). Besides, in assay [5], the outcome was inactive. Further, the z-score in assay [6] was -1.42 (inactive).
With `CC1C(=O)N(C)C(=O)c2nc[nH]c21` (stereo unspecified), in assay [1], the period change was 0.13 h (inactive). In addition, the inhibition in assay [2] was -3% (inactive). The fluorescence ratio (interference) in assay [3] is 0.9 (inactive). The values for the fold change in assay [4] (setting [7]) and in assay [4] (setting [8]) were 0.928 (inactive) and 1.21, respectively. Also, the cell count in assay [4] (setting [9]) amounted to 9940; in assay [4] (setting [10]), 10700. Also, in assay [5], the compound was called inactive. Moreover, in assay [6], the z-score is 0.22 (inactive).
